Only some compounds are listed: those with a hit (about 1.4% of all), similar ones and a draw of the others.
MBD2 inh: MBD2-methylated oligo binding inhibition; inhibition, % at 4.4 µM; Q9UBB5; 370,000 tested, 0.31% active; TR-FRET, MBD2 binding to methylated oligonucleotide; AID 686964; in the data active means inhibition above about 13%
Casp6 inh: inhibitors of human caspase-6; P55212; purified caspase-6, Z-VEID-R110 cleavage fluorescence; inhibition, % at 12.5 µM; 350,000 tested, 0.53% active;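 active means mean inhibition across replicates at least about 35%, with every replicate also reaching that limit, limit read from the data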
UHRF1 binding: UHRF1 methyl-DNA binding inhibition. 370,000 tested, 0.75% active. AID 687016. UHRF1 binding to methylated oligo, TR-FRET. inhibition, % at 4.4 µM. Q96T88; in the data active means inhibition above about 21%;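 further: UHRF1 SRA domain binding a hemimethylated CpG hairpin DNA probe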
Target sequence (Q96T88 whole entry, looked up, the tested form may be a part): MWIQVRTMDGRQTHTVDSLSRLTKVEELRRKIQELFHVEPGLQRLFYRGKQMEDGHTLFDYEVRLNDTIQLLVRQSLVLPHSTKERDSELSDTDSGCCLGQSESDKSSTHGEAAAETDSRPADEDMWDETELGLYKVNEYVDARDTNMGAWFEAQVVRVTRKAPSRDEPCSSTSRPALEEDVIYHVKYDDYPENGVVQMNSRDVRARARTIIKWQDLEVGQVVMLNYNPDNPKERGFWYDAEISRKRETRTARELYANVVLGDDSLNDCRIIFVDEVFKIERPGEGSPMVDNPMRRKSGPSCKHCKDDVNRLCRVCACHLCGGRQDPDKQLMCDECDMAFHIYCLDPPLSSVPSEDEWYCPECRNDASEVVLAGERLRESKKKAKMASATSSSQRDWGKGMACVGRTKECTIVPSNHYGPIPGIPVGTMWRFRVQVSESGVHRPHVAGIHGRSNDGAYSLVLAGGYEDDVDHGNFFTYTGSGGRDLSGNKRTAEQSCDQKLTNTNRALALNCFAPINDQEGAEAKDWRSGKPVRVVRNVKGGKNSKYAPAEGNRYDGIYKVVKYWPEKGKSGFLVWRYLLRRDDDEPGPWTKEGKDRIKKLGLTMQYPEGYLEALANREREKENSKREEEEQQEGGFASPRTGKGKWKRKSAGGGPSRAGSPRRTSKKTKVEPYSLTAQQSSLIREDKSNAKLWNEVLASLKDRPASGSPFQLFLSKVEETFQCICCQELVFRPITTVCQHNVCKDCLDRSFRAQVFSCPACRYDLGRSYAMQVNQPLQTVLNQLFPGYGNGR
LEDGF integ inh: blocks HIV-1 LEDGF/p75-dependent DNA integration; 370,000 tested, 0.64% active; TR-FRET IN-LEDGF/p75 DNA integration, Eu/Cy5; inhibition, % at 3.7 µM;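 active means inhibition above the screen-wide mean plus 3 SD, cut at about 13% in these data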;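 further: signal is the Cy5 over europium emission ratio at 671 and 618 nm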
IN multimer up: HIV-1 integrase multimerization activation, counter-screen; shares compounds with LEDGF integ inh; TR-FRET HIV-1 integrase multimerization, biochemical; activation, % at 7.7 µM; 2,000 tested, 17% active; AID 1053131; in the data active means activation above about 8.9%
TRFRET interf: optically interferes with TR-FRET readout in LEDGF counter-screen. shares compounds with LEDGF integ inh. TR-FRET optical interference counterscreen, HIV-1 IN multimerization. inhibition, % at 7.7 µM. 2,000 tested, under 10 active. AID 1053135;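 active means inhibition above the mean over all tested compounds plus 3 SD, which no compound reached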
IN-LEDGF confirm: confirmation of HIV-1 LEDGF/p75-dependent integration inhibitors | TR-FRET LEDGF/p75-dependent HIV-1 integration, biochemical | AID 1053136 | 2,000 tested, 36% active | inhibition, % at 3.7 µM | shares compounds with LEDGF integ inh; in the data active means inhibition above about 14%
Hits are given with their value; i = inactive; nt = not tested or not shown.

SMILES | MBD2 inh | Casp6 inh | UHRF1 binding | LEDGF integ inh | IN multimer up | TRFRET interf | IN-LEDGF confirm
O=C(CCCN1C(=O)/C(=C/c2ccccc2Cl)SC1=S)NCCCN1CCOCC1 | i | i | i | i | nt | nt | nt
C[C@@H]1CCCCO[C@@H](CN(C)C(=O)CCCN(C)C)[C@@H](C)CN([C@@H](C)CO)C(=O)c2cc(NS(=O)(=O)c3ccccc3)ccc2O1 | nt | i | nt | nt | nt | nt | nt
COc1ccc(CNC(=O)C2CCCN(c3nccc(C)n3)C2)cc1 (configuration not stated) | i | nt | i | 22.9 | i | i | i
C[C@@H]1CN([C@H](C)CO)C(=O)c2cc(NC(=O)Nc3ccc(F)cc3)ccc2O[C@@H]1CN(C)Cc1ccncc1 | nt | i | nt | nt | nt | nt | nt
COc1ccc(C2CC(=O)c3c(O)cc(O)cc3O2)cc1O (configuration not stated) | i | i | i | i | nt | nt | nt
N#Cc1c(SCC(=O)Nc2cccc(F)c2)sc2c(O)cc(=O)[nH]c12 | i | 43.7 | 30.2 | 17.5 | i | i | i
NS(=O)(=O)c1ccc(-c2ccc(/C=C3\SC(=S)N(C4CCS(=O)(=O)C4)C3=O)o2)cc1 (configuration not stated) | i | i | i | i | nt | nt | nt
Cc1cc(O)c(Oc2cc(C)cc(O)c2O)c(O)c1 | i | i | i | 35 | i | i | 33
COc1cc(NC(=S)NCc2cccnc2)c(OC)cc1Cl | i | i | i | 79.5 | i | i | i
O/N=C1/CCc2cccc3cccc1c23 | i | nt | i | i | nt | nt | nt
NC(=O)NC(=O)Nc1ccccc1Cl | i | nt | i | i | nt | nt | nt
CCCCC(=O)Nc1cc(C)c(NC(=O)c2ccco2)cn1 | i | i | i | 26.7 | i | i | i
O=C1C(=NO)CCc2ccccc21 | i | 67.9 | i | 29.4 | i | i | 26.5
O=C(NCCCN1CCOCC1)[C@@H]1[C@@H](CO)[C@@H]2Cn3c(cccc3=O)[C@H]1N2C(=O)C1CCCCC1 | nt | i | nt | nt | nt | nt | nt
C=C(C)C(=O)Nc1cccc(C2=NOC3(C2)C[C@@H](C(N)=O)N(C(=O)[C@H]2CCC(=O)N2)C3)c1 (some centres not stated) | i | i | i | 28.0 | i | i | 24.0
COc1ccc(S(=O)(=O)Nc2ccc3c(c2)CC(=O)N([C@@H](C)CO)C[C@H](C)[C@@H](CN(C)S(=O)(=O)c2cccs2)O3)cc1 | nt | i | nt | nt | nt | nt | nt
Cc1nc2cc(-c3ccsc3-n3c(C)ccc3C)[nH]n2c(=O)c1Cl | i | nt | 32.0 | 48.3 | i | i | 32.5
O=C(CCS(=O)(=O)c1ccc(Cl)cc1)Nc1ccccc1Br | i | i | i | i | nt | nt | nt
O=C(O)/C(=C/c1ccc(Cl)c([N+](=O)[O-])c1)c1ccc(S(=O)(=O)N2CCCCC2)s1 | i | i | i | i | nt | nt | nt
CN1C(=O)c2cc(NC(=O)C3CCCC3)ccc2OC[C@H]2O[C@H](CC(=O)Nc3ccccc3)CC[C@@H]21 | nt | i | nt | nt | nt | nt | nt
CCCCCCCn1c(NC(=O)CC)nc2ccccc21 | i | i | i | 23 | i | i | 31
Cc1cc(/C=C2\SC(=S)NC2=O)c(C)n1C | i | i | 23.2 | 38.3 | 13.7 | i | i
Cc1ccsc1CN(C)CC(=O)Nc1ccc([N+](=O)[O-])cc1Cl | i | i | i | i | nt | nt | nt
COCC(=O)N(C)C[C@@H]1Oc2ncc(-c3ccccc3C)cc2C(=O)N([C@@H](C)CO)C[C@H]1C | nt | i | nt | nt | nt | nt | nt
COC(=O)C(N)Cc1ccc(O)c(O)c1 (configuration not stated) | i | nt | i | i | nt | nt | nt
SMILES | MBD2 inh | Casp6 inh | UHRF1 binding | LEDGF integ inh | IN multimer up | TRFRET interf | IN-LEDGF confirm
Cc1ccc(C(=O)ONc2ccc(N=O)cc2)cc1 | i | nt | i | i | nt | nt | nt
CN(CC(=O)Nc1cc([N+](=O)[O-])ccc1Cl)Cc1ccc(Br)cc1 | i | nt | i | 13.6 | i | i | i
COc1ccc(/C=N/Nc2nonc2N)cc1OC | i | nt | i | i | nt | nt | nt
CC1=CC(C)(C)NC(=S)N1c1ccc(C)cc1 | i | nt | i | 21 | i | i | i
CN(Cc1ccccc1)C(=O)c1nc[nH]c1C(=O)N(C)Cc1ccccc1 | i | i | i | 16.6 | i | i | i
O=C(N[C@H]1CC[C@@H](CCNC(=O)C2CCOCC2)O[C@H]1CO)c1ccccn1 | nt | i | nt | nt | nt | nt | nt
Cc1ccc(Nc2nc(=O)c3cc([N+](=O)[O-])ccc3s2)cc1 | i | i | i | i | nt | nt | nt
O=[N+]([O-])c1cc(Br)c(O)c(C=Nc2ccc(N3CCOCC3)cc2)c1 | i | i | i | 25.5 | 8.9 | i | 15.0
CN1CCN(CP(=O)(N2CCOCC2)N2CCOCC2)CC1 | i | nt | i | 27 | i | i | i
Cc1noc(C)c1NC(=O)N(C)C[C@H]1Oc2ccc(NS(C)(=O)=O)cc2C(=O)N([C@@H](C)CO)C[C@@H]1C | nt | i | nt | nt | nt | nt | nt
Cc1coc2c1c(C)cc1oc(=O)c(Cc3ccccc3)c(C)c12 | i | nt | i | 15 | i | i | i
Cc1cnc(C(=O)OCC(=O)NC2CCCCC2)cn1 | i | nt | i | i | nt | nt | nt
c1cc(CNc2ccc(N3CCOCC3)cc2)ccn1 | i | nt | i | 15.8 | i | i | i
CCc1nc2c(OCC3COc4ccccc4O3)cccn2c1N(C)C(=O)c1ccc(OC)cc1 (configuration not stated) | i | i | i | i | nt | nt | nt
O=C(Cc1cccnc1)N1CC2(C1)[C@H](c1ccccc1)[C@@H](CO)N2C(=O)C1CCCC1 | nt | i | nt | nt | nt | nt | nt
CC(=O)N1CC2(C1)[C@H](c1ccccc1)[C@H](CO)N2Cc1cc(F)ccc1F | nt | i | nt | nt | nt | nt | nt
N#Cc1ccsc1NC(=O)CN1CCN(S(=O)(=O)c2ccccc2C(F)(F)F)CC1 | i | i | i | 79.4 | i | i | i
Cc1noc(C)c1NC(=O)Nc1ccc2c(c1)C(=O)N([C@@H](C)CO)C[C@H](C)[C@@H](CN(C)Cc1ccc3c(c1)OCO3)O2 | nt | i | nt | nt | nt | nt | nt
Cc1ccc(NC(=O)CN2C(=O)N/C(=C/c3ccco3)C2=O)cc1 | i | nt | 34 | 21 | 14 | i | 26
Cc1cc(-c2csc(N)n2)c(C)n1C | i | nt | i | 22 | i | i | 53
COc1ccc(C(C#N)CC(=O)c2ccc(OCc3ccccc3)c(OC)c2)cc1OC (configuration not stated) | i | nt | i | 59.5 | i | i | i
CC(C)C1Nc2c(O)cc(Cl)c([N+](=O)[O-])c2C2C=CCC21 (configuration not stated) | i | i | i | 26.1 | i | i | i
COc1ccccc1S(=O)(=O)N(C)C[C@H]1OCc2cnnn2CCCC(=O)N([C@@H](C)CO)C[C@@H]1C | i | i | i | 53.2 | i | i | i
Oc1ccccc1/C=N/c1c(-c2ccco2)nc2ccccn12 | i | nt | i | 20 | i | i | i
CCOc1cc(/C=N/Nc2nnc(C)n2N)ccc1OC(C)=O | i | i | i | 30 | i | i | i
Cc1ccc(C(=O)ONc2ccc(N=NC(=O)c3ccccc3O)cc2)cc1 | i | nt | i | 20 | i | i | i
